The sample as a whole holds a higher share of the strongest signals than the screen did.
tested on: Fuc(a1-2)[GalNAc(a1-3)]Gal(b1-3)GlcNAc(b1-2)Man(a1-3)[Fuc(a1-2)[GalNAc(a1-3)]Gal(b1-3)GlcNAc(b1-2)Man(a1-6)]Man(b1-4)GlcNAc(b1-4)[Fuc(a1-6)]GlcNAc; assay: glycan array binding signal (z-score within array); higher = stronger binding; conditions: glycan notation: IUPAC condensed, linker removed
How it was run: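 Columns mapping to the same glycan were averaged after glycan names were converted to IUPAC-condensed notation. The data come from 3228 arrays in the Consortium for Functional Glycomics database, limited to those with an available protein sequence. Binding is reported as a within-array Z-score averaged across arrays of one protein sequence and across linkers.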

| Substance | glycan array binding signal (z-score) |
| --- | --- |
| LcI (Legionella pneumophila) | -0.427 |
| AgI/II Vhelical-GFP (Streptococcus mutans) | -0.218 |
| Actinohivin (Actinomycete K97) | 0.857 |
